Out of some 1,500 compounds screened, about 460 (31%) were called active. Roughly 1% stayed inconclusive and do not appear here.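 The calls were made as follows: active = curve reaches 40% activation over neutral controls at an AC40 no higher than the top valid tested concentration; inconclusive = no clear call, values can overlap the other calls; inactive = signal moving opposite to the expected increase, and the rest.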 Only a sample is shown. Measured potencies and affinities stand elsewhere.
Assay: GLuc-reported insulin release enhancers, glucose-stimulated beta cells – cell-based, INS-1E, Gaussia luciferase, luminescence, cherry-pick, set 2, dose response (AID 977607);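 also: 0% = median of the plate neutral control wells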
Details: INS-1E GLuc insulin secretion reporter, 2-3 h, stronger effect = higher value; at 35 µM, 100% = signal doubled over neutral wells unless noted

Max activation, inactive:
C=CCc1ccccc1Oc1cc(OC)nc(N)n1 -22% [at 1.2 µM, 100% = signal doubled over neutral wells], COc1ccc(CCNC(=O)C(=O)c2c(C)n(C)c3ccccc23)cc1OC -13.8% [at 1.2 µM, 100% = signal doubled over neutral wells], COc1ccc(OCCCCN(C)Cc2ccccc2)cc1 -18.5% [at 1.2 µM, 100% = signal doubled over neutral wells], CCC(C)c1ccccc1OCCn1ccnc1 (configuration not stated) 16.6% [at 0.005 µM, 100% = signal doubled over neutral wells], O=C(N/N=C/c1ccc2c(c1)OCO2)c1ccc(Cl)cc1Cl -37.2%, CCC(=O)Nc1sc(Cc2ccc3c(c2)OCO3)c(C)c1C(N)=O -24.2% [at 0.0016 µM, 100% = signal doubled over neutral wells], O=C(Nc1ccc(F)cc1)c1cccnc1Oc1ccccc1 21.8%, CC(C)CCN1CC(O)=C(c2nc(-c3ccc(Cl)cc3)cs2)C1=N -11.3% [at 0.005 µM, 100% = signal doubled over neutral wells], CCCn1c(C)cc(C)c(C#N)c1=O -11.7% [at 1.2 µM, 100% = signal doubled over neutral wells], O=C(O)CC(CC(=O)Nc1ccc(C(=O)O)cc1)c1ccccc1 (configuration not stated) 11.8% [at 3.8 µM, 100% = signal doubled over neutral wells], CCNc1nc(Oc2ccc(C#N)cc2)cc(C(F)(F)F)n1 -19% [at 0.135 µM, 100% = signal doubled over neutral wells], O=S(=O)(NCc1ccccc1)c1ccc(-n2cccn2)cc1 32% [at 0.135 µM, 100% = signal doubled over neutral wells], Cc1ccc2c(c1)N(C(C)C(=O)NCc1cccs1)C(=O)CO2 (configuration not stated) 15.9% [at 0.42 µM, 100% = signal doubled over neutral wells], CN1CCCC1CCNC1C2CC3CC(C2)CC1C3 (configuration not stated) -20.8% [at 0.135 µM, 100% = signal doubled over neutral wells], Cc1ccc(-n2nc3c(c2NC(=O)C2CC2)CS(=O)(=O)C3)cc1 -19.6% [at 0.005 µM, 100% = signal doubled over neutral wells], CC(C)CN(C(=O)C1CCCCC1)C1CCS(=O)(=O)C1 (configuration not stated) -14.6% [at 3.8 µM, 100% = signal doubled over neutral wells], CC1CCC(NC(=O)C2COc3ccccc3O2)CC1 (configuration not stated) -17.3% [at 0.135 µM, 100% = signal doubled over neutral wells], O=C(O)C1Cc2c([nH]c3ccccc23)C(c2ccc3c(c2)OCO3)N1 (configuration not stated) 27.5% [at 0.015 µM, 100% = signal doubled over neutral wells], CC(=O)N1CCN(c2nc(-c3cccs3)nc3ccccc23)CC1 40.4% [at 11 µM, 100% = signal doubled over neutral wells], Cc1nn(-c2ccccc2)c2nc(C(F)F)cc(C(F)F)c12 13.6%, COc1ccc(-c2cnc(N)nc2-c2ccc(OC)cc2)cc1 20.9% [at 11 µM, 100% = signal doubled over neutral wells], Cc1cccn2cc(CCNS(=O)(=O)c3cccs3)nc12 -22.2% [at 0.42 µM, 100% = signal doubled over neutral wells], COc1ccccc1C(C)NS(=O)(=O)c1ccc(Cl)nc1 (configuration not stated) 15.6% [at 3.8 µM, 100% = signal doubled over neutral wells], Cc1cc(OCC(O)CNC(C)c2ccccc2)ccc1C(C)C (configuration not stated) 327%, Cc1cn(CC(C)C)c(=O)n(-c2ccccc2)c1=O 12.2%, Cc1cccc2nc(-c3ccco3)c(Nc3ccccc3)n12 -25.5%, COc1ccc(N2CC(C(=O)N3CCc4ccccc43)CC2=O)cc1 (configuration not stated) -12.5% [at 0.0016 µM, 100% = signal doubled over neutral wells], COc1ccc(-c2[nH]c3ccccc3c2SCCN)cc1 -28.1%, O=c1c(C(c2ccccc2)c2c(O)sc3ccccc3c2=O)c(O)sc2ccccc12 19.2%, CCCCc1[nH]c(=O)c(C#N)c2c1CCCC2 16.7%, Cc1c(OCC(=O)NCc2ccccn2)ccc2c3c(c(=O)oc12)CCCC3 27.3%, NNc1nc(-c2ccccc2)c2ccccc2n1 -19.6% [at 0.046 µM, 100% = signal doubled over neutral wells], CCn1c(=O)[nH]c(=O)c2c(N)c(C(=O)c3cc(F)ccc3F)sc21 27.3%, COC(=O)N1CCCCC1c1cc(C(=O)NCc2ccc(Cl)c(Cl)c2)no1 (configuration not stated) -38.9%, CC(C)COc1ccc(Br)cc1CNC(C)(C)C -18.4% [at 11 µM, 100% = signal doubled over neutral wells], COCCN1Cc2cccc(C(=O)NCc3ccccc3OC)c2C1=O -20% [at 0.0016 µM, 100% = signal doubled over neutral wells], CSc1ccc(/C=N/N(C)S(=O)(=O)c2ccc(C)cc2)cc1 -22.1%, Cc1ccc(S(=O)(=O)/N=C2\CN(C)C(=O)N2C)cc1 -21.8% [at 3.8 µM, 100% = signal doubled over neutral wells], CCCc1nc(-c2cc3cc(C)ccc3[nH]c2=O)no1 -13.2% [at 1.2 µM, 100% = signal doubled over neutral wells], O=C(O)c1c(NC(=O)N2CCOCC2)sc2c1CCCC2 -10.1% [at 0.0016 µM, 100% = signal doubled over neutral wells], CCOC(=O)c1c(N)c(C#N)c2n1CCCC2 -17% [at 0.0016 µM, 100% = signal doubled over neutral wells], CCOc1ccc(C(=O)NCC(=O)OCCN2C(=O)c3ccccc3C2=O)cc1OCC -25.4% [at 0.135 µM, 100% = signal doubled over neutral wells], O=S(=O)(NCC1CCCO1)c1ccc(Cl)nc1 (configuration not stated) -19.6% [at 3.8 µM, 100% = signal doubled over neutral wells], CCCCNC(=O)C1(C)CCN1C(=O)c1cc2ccccc2s1 (configuration not stated) -22.6% [at 3.8 µM, 100% = signal doubled over neutral wells], CC1(C(=O)N2CCCCC2)CCN1C(=O)C1(c2ccccc2)CC1 (configuration not stated) -16.5% [at 0.046 µM, 100% = signal doubled over neutral wells], Cc1noc(C)c1S(=O)(=O)NC(=O)C1(C)CCN1C(=O)C1(c2ccc(Cl)cc2)CCC1 (configuration not stated) -18.9% [at 0.135 µM, 100% = signal doubled over neutral wells], CCSc1ncnc2c(C#N)c3n(c12)CCCCC3 -11.2% [at 0.005 µM, 100% = signal doubled over neutral wells], Cc1cc(=O)[nH]c2c1c(C)nn2C1CCCC1 -15.7% [at 1.2 µM, 100% = signal doubled over neutral wells], CCCCOc1ccc(-c2nnn(CC(=O)c3c[nH]c4ccccc34)n2)cc1 -22.5%, CCN1CCN(c2ccc(S(=O)(=O)N3CCCCC3)cc2NC(=O)c2cc3ccccc3o2)CC1 -44.3%, Cc1cccc(C)c1NC(=O)C1c2ccccc2Oc2ccccc21 22.9%, CCCCOC(=O)c1cc(-c2ccc(/C=N/n3cnnc3)o2)ccc1Cl 9.8% [at 1.2 µM, 100% = signal doubled over neutral wells], O=C(CNC(=O)c1ccco1)N/N=C/c1ccc(C(=O)O)cc1 52.9% [at 11 µM, 100% = signal doubled over neutral wells], O=C(c1ccc2c(c1)OCO2)N1CCc2ccccc2C1 14.5%, O=C(CCN1CCOCC1)c1ccc(N2CCCCC2)cc1 -35% [at 3.8 µM, 100% = signal doubled over neutral wells], CC(C)Oc1ccc(C(=O)CCN2CCOCC2)cc1 -16%, CC(=O)NC1C(=O)N(CCN2CCOCC2)c2ccc(Br)cc21 (configuration not stated) -15.1% [at 3.8 µM, 100% = signal doubled over neutral wells], CC1(c2ccc(OC(F)F)cc2)NC(=O)N(CC(=O)Nc2cccc(S(N)(=O)=O)c2)C1=O (configuration not stated) -16.7%, C=CCN(CC=C)S(=O)(=O)c1ccc(C(=O)Nc2sc3c(c2C(N)=O)CCCCC3)cc1 -33.8% [at 3.8 µM, 100% = signal doubled over neutral wells], C[C@H](O)[C@@H]1CN2CCc3ccc(-c4ccc5c(c4)OCO5)cc3[C@@H]2C[C@@H]1N(C)C(=O)c1cccc(Cl)c1 18.9% [at 0.42 µM, 100% = signal doubled over neutral wells], CC(C(=O)N1CCC(C(N)=O)CC1)N(c1ccc(Oc2ccccc2)cc1)S(C)(=O)=O (configuration not stated) 28.2% [at 0.42 µM, 100% = signal doubled over neutral wells], COc1ccc(CCNC(=O)CCc2ccccc2O)cc1OC -17.8% [at 0.005 µM, 100% = signal doubled over neutral wells], COc1ccc(CCNC(=O)CCc2ccccc2)cc1OC -19.6% [at 0.42 µM, 100% = signal doubled over neutral wells], CC(=O)NCCNC(=O)CNC(=O)c1ccc(Cl)cc1 -16.4% [at 0.0016 µM, 100% = signal doubled over neutral wells], CCNc1nc(NC(C)CC)nc(ON=C(C)C)n1 (configuration not stated) 31.8%, COc1cccc2cc(-c3cc(=O)oc4cc(C)c(O)cc34)oc12 15.9% [at 3.8 µM, 100% = signal doubled over neutral wells], COCCN(CCOC)Cc1cc(=O)oc2cc(C)c(C)cc12 -22.4% [at 0.046 µM, 100% = signal doubled over neutral wells], O=C(NCCN1CCN(C(=O)c2ccccc2Cl)CC1)C(=O)NCc1ccccc1 23.3% [at 0.005 µM, 100% = signal doubled over neutral wells], CC(O)c1nc2ccc(Cc3ccc4nc(C(C)O)[nH]c4c3)cc2[nH]1 (configuration not stated) -15% [at 0.0016 µM, 100% = signal doubled over neutral wells], CCNc1nc(NC(C)C)nc(N(C)C#N)n1 18.9%, COc1ccc(/C=N/NC(=O)c2cc(-c3ccc4c(c3)OCO4)n[nH]2)cc1OC 26.5% [at 3.8 µM, 100% = signal doubled over neutral wells], O=C(NN=C1CCCC1)c1cc(-c2ccccc2)n[nH]1 -11.9% [at 1.2 µM, 100% = signal doubled over neutral wells]

Source: PubChem BioAssay AID977607 (Broad Institute, 2014)
